Screening results from PubChem BioAssay.
An excerpt weighted towards active compounds, which were near 3.5% of everything screened.
GPR151 activ: human GPR151 activation; actives 1% (n = 650,000); activation, % at 11.2 µM; PathHunter beta-arrestin GPR151 cells, luminescence; Q8TDV0; in the data active = activation above about 4.9%
Target sequence (Q8TDV0 whole entry, looked up): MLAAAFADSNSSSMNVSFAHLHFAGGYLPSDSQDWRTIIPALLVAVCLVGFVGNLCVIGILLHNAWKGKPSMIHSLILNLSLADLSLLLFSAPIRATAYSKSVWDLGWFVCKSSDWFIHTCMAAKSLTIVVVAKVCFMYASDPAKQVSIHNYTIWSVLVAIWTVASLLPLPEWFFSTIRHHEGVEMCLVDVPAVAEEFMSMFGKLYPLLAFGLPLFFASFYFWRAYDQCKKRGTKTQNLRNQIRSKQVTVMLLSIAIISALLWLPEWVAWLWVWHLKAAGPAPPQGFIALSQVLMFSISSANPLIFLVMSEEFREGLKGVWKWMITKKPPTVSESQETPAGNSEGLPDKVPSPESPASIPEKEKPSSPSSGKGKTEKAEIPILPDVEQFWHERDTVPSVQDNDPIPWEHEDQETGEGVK
TEAD-YAP block: TEAD-YAP interaction inhibition | inhibition, % at 9.12 µM | HEK-TIYL cells, TEAD-Gal4/YAP UAS-luciferase luminescence | AID 1259422 | actives 1.4% (n = 640,000); in the data active = inhibition above about 32%
MITF primary: inhibitors of human MITF. O75030. AlphaScreen MITF homodimerization, bead proximity signal. inhibition, % at 2.6 µM. actives 0.91% (n = 650,000). AID 1259374; in the data active = inhibition above about 50%
FBW7 act: activators of human E3 ligase FBW7; Q969H0; normalized activity (activation), % at 26.1 µM; AID 1259310; actives 0.13% (n = 650,000); AlphaScreen FBW7–phospho-cyclin E peptide binding, activator screen; in the data active = normalized activity above about 1.9%;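 also: purified mutant Fbw7 with reduced substrate affinity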
GPR151 conf act: human GPR151 activation, confirmation screen; shares compounds with GPR151 activ; 6,700 tested, under 10 active; GPR151 PathHunter beta-arrestin cells, luminescence, 90 min; % of EA-reagent control over plate median; AID 1508609; activation, % at 11.2 µM;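 active = mean percent activation across replicates above the confirmation screen cutoff of 4.91%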
GPR119 counter: GPR119 activation, counter-screen for GPR151 activators; AID 1508611; shares compounds with GPR151 activ; actives 0.3% (n = 6,700); activation, % at 11.2 µM; GPR119 PathHunter beta-arrestin cells, luminescence, 90 min; 0 = compound-well median, 100 = enzyme-acceptor control;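 active = mean percent activation in the counterscreen above 29.09%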;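 also: counterscreen on off-target GPR119 to flag nonselective hits from the GPR151 activator screen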
Numbers stand for hits; - = inactive; . = no result given; ! = not active in a repeat.

SMILES	GPR151 activ	TEAD-YAP block	MITF primary	FBW7 act	GPR151 conf act	GPR119 counter
COc1ccc(S(=O)(=O)Nc2ccc(C)c(C)c2)cc1[N+](=O)[O-]	-	-	-	-	.	.
CC(C)Cc1nc(SCC(=O)Nc2ccccc2)c2c(=O)n(C)c(=O)n(C)c2n1	8.1	-	-	-	-	-
CCC(=O)c1ccc(OCC(O)CN(CCO)CCO)cc1 (configuration not stated)	-	-	-	-	.	.
O=c1c2cc(-c3ccccc3)sc2ncn1-n1cccc1	7.7	-	-	-	-	-
CC(Cc1nnc(-c2ccccc2)n1N)C(=O)O (configuration not stated)	9.8	-	-	-	-	-
COc1cc(Nc2nc(C)cc(NC3CC3)n2)cc(OC)c1OC	5.9	-	-	-	-	-
CCC(c1nnnn1C(C)(C)CC)N1CCN(Cc2ccccc2)CC1 (configuration not stated)	6.3	-	-	-	-	-
O=C1CC(C(=O)Nc2ccccc2Cl)c2ccccc21 (configuration not stated)	9.4	-	-	-	-	-
Cc1nc2c(C(=O)NC3CCCCC3)cnn2c(C)c1Cc1ccc(F)cc1	5.0	-	-	-	-	-
COc1cccc(CN2CCN(Cc3cn(C)nc3C)CC2CCO)c1 (configuration not stated)	5.8	-	-	-	-	-
O=C(CN1CCN(C(=O)c2ccccc2)CC1)Nc1ccc(Br)cn1	5.6	-	-	-	-	-
CCOC(=O)c1c(NC(=O)CSc2nnc(CNC(=O)Cc3ccccc3)n2-c2cc(C)ccc2C)sc2c1CCC2	-	-	-	-	.	.
OCCC1CCCCN1c1ccnc2c(-c3ccoc3)cnn12 (configuration not stated)	-	-	-	-	.	.
CCSCCOC(=O)C1=C(C)NC(=O)NC1c1ccc2ccccc2c1 (configuration not stated)	-	-	-	-	.	.
CCCc1nc2ccccc2c(=O)n1-c1c(C)n(C)n(-c2ccccc2)c1=O	6.8	-	-	-	-	-
Cc1ccc(C(=O)N[C@H]2C[C@H]3C(=O)N[C@H](C)C(=O)N3C2)cc1	5.9	-	-	-	-	-
O=C(NC(=S)Nc1ccc(-c2nc3ccccc3o2)cc1)c1cncc(Br)c1	6.1	-	-	-	-	-
Cc1cc(=O)n(C)c(=O)n1CCCCBr	-	-	-	-	.	.
CC1=C(C(=O)NC2CCCCC2)C2(CCCCC2)OC1=O	6.2	-	-	-	-	-
N#Cc1ccc(NN2C(=O)c3cc(Cl)c(Cl)cc3C2=O)c([N+](=O)[O-])c1	7.0	-	-	-	-	-
O=C(Nc1ccc(N2CCOCC2)cc1)c1csc(Nc2ccncn2)n1	-	-	-	-	.	.
O=C(Cc1cccs1)Nc1ccc(-c2nc3cccnc3s2)cc1	-	-	-	-	.	.
O=C(NS(=O)(=O)c1ccccc1)c1ccccc1O	5.6	-	-	-	-	-
CCCN(CCO)Cc1cccc2ccccc12	-	-	-	-	.	.
Cc1c(/C=N/NC(=O)CCc2ccc(S(=O)(=O)N3CCOCC3)cc2)cc(C#N)n1C	-	-	-	-	.	.
SMILES	GPR151 activ	TEAD-YAP block	MITF primary	FBW7 act	GPR151 conf act	GPR119 counter
CC(C)c1ccc(NC(=O)CN(c2ccc(Cl)cc2)S(C)(=O)=O)cc1	6.2	-	-	-	-	-
COc1ccc2ccccc2c1-c1cc(C(=O)N/N=C/c2ccncc2)[nH]n1	-	-	-	-	.	.
COCCCNS(=O)(=O)c1ccc2[nH]c(=O)[nH]c2c1	6.0	-	-	-	-	-
O=C(NCCO)C(=O)NCC(c1cccs1)S(=O)(=O)c1ccccc1 (configuration not stated)	4.9	-	-	-	-	-
O=C(Cn1nnc(-c2ccccc2Cl)n1)Nc1ccccc1Cl	4.9	-	-	-	-	-
O=CN1CCn2c3c(c(=O)c4cc(C5CCCCC5)ccc42)CCC31 (configuration not stated)	7.3	-	-	-	-	-
CC(=O)OC(OC(C)=O)C12C=CC(O1)C1C(=O)N(c3cccc(Cl)c3)C(=O)C12 (configuration not stated)	-	-	-	-	.	.
COc1ccc2nc(N3CCC(N4CCCC(OC)C4)CC3)nc(C)c2c1 (configuration not stated)	-	-	-	-	.	.
COc1ccc(NC(=O)C2CCN(c3nnc(N4CCCC4=O)s3)CC2)cc1	6.3	-	-	-	-	-
CC(=O)C/C(C)=N/NC(=O)C(C)Oc1ccc(Cl)cc1C (configuration not stated)	-	-	-	-	.	.
CN(C)C(=S)SCC(=O)Nc1ccc(F)c([N+](=O)[O-])c1	-	-	-	-	.	.
O=[N+]([O-])c1ccc(N/N=C\c2c[nH]c3ccccc23)c([N+](=O)[O-])c1	-	-	-	-	.	.
Cc1cc2c(cc1S(=O)(=O)Nc1ncccc1C)OCCN2C	6.3	-	-	-	-	-
CCN(Cc1ccco1)C(=O)Cn1nc2n(Cc3ccccc3F)c3ccccc3n2c1=O	6.6	-	-	-	-	-
CCn1ccnc1CN1CCN(Cc2ccc(F)cc2)C(CCO)C1 (configuration not stated)	13.3	-	-	-	-	-
CC(=O)C1=C(C)N(C)C(=O)NC1c1cccs1 (configuration not stated)	-	-	-	-	.	.
CS(=O)(=O)c1ccc2c(c1)nc(N1CCCC1)c1nccn12	-	-	-	-	.	.
COc1cc(NC(=O)c2sc3nc4n(c(=O)c3c2C)CCCC4)cc(OC)c1OC	12	-	-	-	-	-
O=C(N=Nc1c(O)[nH]c2ccc([N+](=O)[O-])cc12)c1ccc2c(c1)OCO2	-	-	-	-	.	.
COc1cccc(-c2nc(-c3ccccc3)no2)c1	-	-	-	-	.	.
Cc1c(NC(=O)C(C)N2C(=O)C3C4CCC(C4)C3C2=O)ccc(Br)c1Cl (configuration not stated)	12.9	-	-	-	-	-
CC(C)(C)n1nnnc1C(c1ccc2ncccc2c1)N1CCN(Cc2ccccc2)CC1 (configuration not stated)	-	-	-	-	.	.
COc1cc(/C=C2/C(=O)NN(c3cccc(C)c3)C2=O)cc([N+](=O)[O-])c1O	-	-	-	-	.	.
Fc1ccc(C(c2nnnn2Cc2ccco2)N2CCN(Cc3ccccc3)CC2)cc1 (configuration not stated)	5.8	-	-	-	-	-
